Test results from PubChem BioAssay.
Unmarked numbers belong to inactive results.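 The calls were made as follows: active = inhibition at or above 50% relative to wild type and mutant plate controls; inactive = inhibition below 50%.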

test: inhibitors of Chlamydomonas gravitaxis, primary screen, whole organism, Chlamydomonas reinhardtii, WT vs cilia-less mutant, absorbance, 96-well (AID 463189); settings: OD600 absorbance, 2 days, at 10 µM, active compounds read high;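 also: 0% = wild type cc124 cells in DMSO and 100% = ciliumless bld1 mutant cells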

Compared with CCCCN1CCC(COC(=O)c2cc(Cl)c(N)c3c2OCCO3)CC1, CCN1CCC[C@H]1CNC(=O)c1c(OC)ccc(I)c1O is higher in inhibition: -6.29% for the first, 9.9% for the second.

Going from C[C@@H](Oc1ccc(Oc2cnc3ccc(Cl)cc3n2)cc1)C(=O)O to CN(C)CCC(c1ccc(Cl)cc1)c1ccccn1 (stereo not given), the inhibition falls from 9.86% to 9.56%.

Compared with CC[C@@H](C)[C@H]1O[C@]2(CC[C@@H]1C)C[C@@H]1C[C@@H](C/C=C(\C)[C@@H](O[C@H]3C[C@H](OC)[C@@H](O[C@H]4C[C@H](OC)[C@@H](O)[C@H](C)O4)[C@H](C)O3)[C@@H](C)/C=C/C=C3\CO[C@@H]4[C@H](O)C(C)=C[C@@H](C(=O)O1)[C@]34O)O2, COc1cc([C@@H]2c3cc4c(cc3[C@H](O)C3COC(=O)[C@@H]32)OCO4)cc(OC)c1OC (stereo not given in full) is lower in inhibition: 22.3% for the first, 0.089% for the second.

First: N[C@@H](CCCC(=O)O)C(=O)O
Second: NCCCC(N)(C(=O)O)C(F)F (stereo not given)
The inhibition of the first is higher: 6.53% for the first, 3.03% for the second.

Compared with OC1(c2ccc(Cl)cc2)CCN(Cc2c[nH]c3ccccc23)CC1, OCc1ccc(-c2nn(Cc3ccccc3)c3ccccc23)o1 is lower in inhibition: 21.4% for the first, 3.81% for the second.

First: CCn1cc(C(=O)O)c(=O)c2ccc(Cc3ccccc3)nc21
Second: Cc1ccc(S(=O)(=O)N[C@@H](Cc2ccccc2)C(=O)CCl)cc1
The inhibition of the first is higher: 6.19% for the first, -2.77% for the second.

First: Cc1ccc(O)c(N=Nc2ccccc2)n1
Second: N#C/C(=C\c1ccc(O)c(O)c1)C(=O)Nc1ccccc1
The inhibition of the first is lower: -1.99% for the first, 5.13% for the second.

First: C[N+](C)(C)CC=O
Second: Cc1cccc(C)c1NC(=O)C[N+](C)(C)C
The inhibition of the first is lower: 5.9% for the first, 7.92% for the second.

Compared with O=Nc1ccc2oc(=O)ccc2c1, O=C(O)c1cc(=O)c2ccccc2[nH]1 is higher in inhibition: -9.21% for the first, 9.15% for the second.

Going from CCCCCCCCCCCCC/C=C/C(O)C(N)CO (stereo not given) to CCCCC/C=C\CC(O)/C=C/c1cccc(CC(O)CCCCO)n1 (stereo not given), the inhibition rises from -1.48% to -1.14%.

Compared with C[C@@H](NC(=O)/C(C#N)=C/c1ccc(O)c(O)c1)c1ccccc1, C[C@H](NC(=O)/C(C#N)=C/c1ccc(O)c(O)c1)c1ccccc1 is lower in inhibition: 4.46% for the first, -0.423% for the second.

Going from CCn1cc(C(=O)O)c(=O)c2cc(F)c(N3CCNC(C)C3)c(F)c21 (stereo not given) to Cc1scc2c1N(C(=O)CN1CCN(C)CC1)c1ccccc1NC2=O, the inhibition falls from 3.51% to -1.6%.

Going from COc1c2c(nc3ccccc13)OC(C(C)(O)CO)C2 (stereo not given) to CC[C@H](NC(=O)c1c(C)c(-c2ccccc2)nc2ccccc12)c1ccccc1, the inhibition rises from 6.88% to 9.84%.

Compared with O=C1NCN(c2ccccc2)C12CCN(CCCC(c1ccc(F)cc1)c1ccc(F)cc1)CC2, COc1ccccc1N1CCN(CCCCN2C(=O)c3ccccc3C2=O)CC1 is higher in inhibition: -2.36% for the first, 1.35% for the second.

Going from NCCNC(=O)c1ccc(Cl)cc1 to CC(N)(C(=O)O)c1ccc(C(=O)O)cc1 (stereo not given), the inhibition falls from 5.46% to 5.26%.

Going from N#C/C(=C\c1c[nH]c2ccccc12)C(=O)c1ccc(O)c(O)c1 to Oc1ccccc1O, the inhibition falls from 4.95% to -5%.

First: Oc1ccc(C2CNCCc3c2cc(O)c(O)c3Cl)cc1 (stereo not given)
Second: NC(C(=O)N[C@@H]1C(=O)N2C(C(=O)O)=C(Cl)CS[C@H]12)c1ccccc1 (stereo not given in full)
The inhibition of the first is lower: -6.72% for the first, 7.28% for the second.

Compared with CN(C)CCC(c1ccccc1)c1ccccn1 (stereo not given), CC(=O)OCC1=C(C(=O)O)N2C(=O)[C@@H](NC(=O)CSc3ccncc3)[C@H]2SC1 is lower in inhibition: 7.99% for the first, 6.67% for the second.

Compared with NC(N)=NCCCCN=C(N)N, NC(=O)c1ncn([C@@H]2O[C@H](CO)[C@@H](O)[C@H]2O)n1 is higher in inhibition: -4.67% for the first, 8.25% for the second.

First: O=C(O)C1CCCNC1 (stereo not given)
Second: NO
The inhibition of the first is higher: -1.36% for the first, -14.1% for the second.
